Bioassay records: PubChem BioAssay, National Center for Advancing Translational Sciences (NCATS)
KCNH2 WT inh = blocks the wildtype human KCNH2 potassium channel. Q12809. AID 720551. U2OS, BacMam KCNH2, thallium flux FluxOr; stronger effect = lower value. hit rate 0.37% among 340,000. activity change, % at 1.84 µM;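 active means maximum activity change below -70%; inconclusive means maximum activity change between -70% and -50%; inactive means maximum activity change above -50%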
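U2OS cells transduced with wild-type KCNH2 virus are loaded with FluxOr dye for 45 min, and thallium flux is measured in kinetic reads before and after stimulation buffer. Rate constants are normalized to DMSO controls.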
RGS4 inh = human RGS4 inhibition | hit rate 0.039% among 390,000 | AID 504845 | P49798 | Transcreener GDP fluorescence polarization, RGS4-accelerated GTP hydrolysis | Potency, µM (highest dose often 114 µM), without a hit: top-dose activity change, negative = inhibition, hits mostly inhibitors; further: potency means the concentration at half of the fitted maximal effect; nearly all actives have a fitted effect of over 75% in size
Target sequence (P49798 whole entry, looked up): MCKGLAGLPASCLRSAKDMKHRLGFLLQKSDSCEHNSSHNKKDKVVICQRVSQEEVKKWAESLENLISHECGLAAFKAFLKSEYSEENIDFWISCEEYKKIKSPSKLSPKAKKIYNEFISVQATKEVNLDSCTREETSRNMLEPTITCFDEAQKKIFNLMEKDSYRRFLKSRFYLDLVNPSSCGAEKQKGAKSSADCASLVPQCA
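MLSMR compounds (23 nl, pin-transferred) preincubated 10 min at room temperature with a 500nM (2x) first reagent, then RGS4 at 900nM (2x) plus Transcreener GDP mix added; fluorescence polarization (620/688 nm) read before and after 90 min at 30 °C.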
KAT2A inh = inhibitors of human GCN5L2 histone acetyltransferase; Q92830; GCN5L2 HAT assay, ThioGlo1 CoA-SH fluorescence; Potency, µM (titrated, usually from 58.9 µM), inactives show top-dose activity change, negative = inhibition, usual class: inhibitors; hit rate 0.21% among 390,000; further: potency means the concentration at half of the fitted maximal effect
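Titration-based screen in which CoA formation is detected via maleimide probe ThioGlo1 (50uM) turning fluorescent on thiol reaction; substrates H3(1-25) 75uM and acetyl-CoA 70uM, GCN5L2 20nM, 20 min incubation at room temperature.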
KCNH2 3.1 block = KCNH2 3.1 (human) potassium channel inhibition; U2OS KCNH2 3.1, thallium flux FluxOr; stronger effect = lower value; hit rate 0.95% among 340,000; activity change, % (tested at about 1.8 µM); AID 720553;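 active means maximum activity change below -70%; inconclusive means maximum activity change from -70% to -50%; inactive means maximum activity change above -50%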;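 further: thallium influx rate constant from kinetic fluorescence after stimulation buffer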
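FluxOr-based Tl+ influx in U2OS cells transduced with KCNH2 3.1 virus; rate constants normalized to DMSO controls.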
Pin1 inhibitor = inhibitors of human Pin1; Potency, µM (doses to about 115 µM), for the others: top-dose activity, negative = inhibition, usual class: inhibitors; hit rate 0.009% among 390,000; Pin1 FP peptide displacement, HiFluor488, 10 min; active means well fitted inhibition curve with a large enough effect in the polarisation, with a control signal flat, not every such curve was filed as active; inconclusive means small, poorly fitted or top-dose-only effect, or effect the other way, or a change in a side signal; inactive means no such curve, though single readings can be large or run the other way; the % refers to the polarisation; further: potency means the concentration at half of the fitted maximal effect
PGK inhibitor = inhibitors of T. brucei phosphoglycerate kinase; P07378; PGK/GAPDH coupled, Kinase-Glo luminescence, 60 min; Potency, µM (highest dose often 57.5 µM), without a hit: at the highest dose activity change, negative = inhibition, most hits filed as inhibitors; hit rate 0.043% among 380,000; further: potency means the concentration at half of the fitted maximal effect; nearly all actives have a fitted effect of over 60% in size
Target sequence (P07378 whole entry, looked up): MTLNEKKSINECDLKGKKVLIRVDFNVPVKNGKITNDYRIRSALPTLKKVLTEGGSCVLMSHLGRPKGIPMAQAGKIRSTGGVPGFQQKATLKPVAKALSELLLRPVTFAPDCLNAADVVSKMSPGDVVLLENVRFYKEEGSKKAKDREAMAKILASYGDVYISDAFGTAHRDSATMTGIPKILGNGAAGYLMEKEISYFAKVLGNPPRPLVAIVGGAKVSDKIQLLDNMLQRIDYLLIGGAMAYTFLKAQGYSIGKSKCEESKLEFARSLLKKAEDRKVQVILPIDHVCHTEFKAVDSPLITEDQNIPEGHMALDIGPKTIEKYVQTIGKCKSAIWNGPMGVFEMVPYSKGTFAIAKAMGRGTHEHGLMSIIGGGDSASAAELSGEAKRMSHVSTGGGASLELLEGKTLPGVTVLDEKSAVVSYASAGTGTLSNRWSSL
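Luminescent ATP detection (Kinase-Glo Plus) follows a 60-minute room-temperature incubation, with wells lacking PGK as controls. Buffer: 100 mM TEA (pH 7.6), 5 mM MgCl2, 0.01% Tween-20. Coupling enzyme GAPDH (100 nM final) supplies unstable 1,3-BPG in-well.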
Active calls of the source: *; i = inactive; ? = inconclusive; . = no result given; ! = not confirmed by another sample; [ ] = dose if it differs, or a comment. Most compounds without a hit are left out; they make up all but 1.2% or so of the library. Unless noted, the call rests on the fitted dose curve; in most records, active means well fitted curve in the direction sought with a large enough effect; inconclusive means small, poorly fitted or top-dose-only effect, or another doubt; inactive means no such curve, though single readings can be large; an effect the other way counts as inactive or inconclusive. On the % scale 0 is the no-effect control and ±100 the full control effect.

SMILES | KCNH2 WT inh | RGS4 inh | KAT2A inh | KCNH2 3.1 block | Pin1 inhibitor | PGK inhibitor
CC[n+]1ccc(/C=C/c2ccc(N(C)C)cc2)c2ccccc21 | -3 | ? | -4% | 4 | 13% | ?
CC(C)n1c(=S)[nH]c2scc(-c3cccs3)c2c1=O | -27 | -43% | 18µM* | 46 | ? | -3%
CCC(=O)N1CCN(c2ccc(NC(=O)c3cc4ccccc4o3)cc2Cl)CC1 | 20 | 22%[11.4 µM] | -16% | -88* | 4% | -2%
Cc1ccc(S(=O)(=O)N2CCN(C(=O)COC(=O)c3ccc(Cl)nc3)CC2)c(C)c1 | -162* | 8% | 0% | -18 | 2% | -8%
O=C(c1ccco1)N1CCN(C(=O)C2CC(=O)N(c3ccc(Cl)cc3)C2)CC1 (configuration not stated) | -12 | -7% | 1% | -95* | 3% | -5%
CCN(CC)CCSc1nc2ccccc2n1Cc1ccccc1 | ? | 20% | 2% | -75* | 1% | i
COc1ccc(C(=O)NCCn2cc(SCC(=O)NCCc3ccc(OC)c(OC)c3)c3ccccc32)cc1 | . | -7% | -3% | . | 2% | 7%
O=C1N(Cc2cccc(Cl)c2)C[C@@H]2C[C@@H](c3cccn3-c3nccs3)N3CCC[C@@]123 | 13 | -3% | -13% | -86* | 14% | 1%
CC1CCC(C(C)C)C(OC(=O)Cn2c(-c3ccc(Br)cc3)[n+](C)c3ccccc32)C1 (configuration not stated) | -104*! | ? | -8% | ? | -5% | 5%
O=S(=O)(c1ccccc1F)N1CCN(c2nc(-c3cccs3)nc3ccccc23)CC1 | . | 12% | . | . | 0% | .
CCS(=O)(=O)N1CC(=O)N(c2cccc(Cl)c2C)C(C)(C(=O)NC2CCCCC2)C1 (configuration not stated) | . | 15% | -5% | . | -7% | i
COc1ccc(F)cc1C(=O)C1CCCN(Cc2cccn2-c2ccccn2)C1 (configuration not stated) | -71* | 9% | -6% | -86* | -1% | 1%
CCc1ccc(Nc2n[n+](-c3ccccc3)c(-c3cccc(C)c3)s2)cc1 | -10 | -45% | -13% | 18 | -1% | -8%
CCOC(=O)N1CCC(Nc2cccc(SC)c2)CC1 | 33 | 0% | -2% | -71* | -9% | 1%[11.5 µM]
CCOc1ccc(NC(=O)NCCN2CCN(c3cccc(C)c3C)CC2)cc1 | 36 | -7% | 7% | -89* | -3% | -14%
CCOc1cc(C(=O)N(Cc2nc(-c3ccc(C)cc3)no2)C(C)C)cc(OCC)c1OCC | . | -13% | -18% | . | -5% | -1%
COc1ccc(N2CCN(Cc3nc(N)nc(Nc4ccccc4OC)n3)CC2)cc1 | -7 | -26% | -11% | -27 | -8% | 0%
CCOC(=O)c1c(C)[nH]c(C)c1S(=O)(=O)NCC1CCN(Cc2ccc(C)cc2)CC1 | 27 | 26% | -3% | -28 | -12% | i
CN1C(=O)Cc2cc([S+](=O)([O-])N3CCN([S+](=O)([O-])c4c(F)cccc4F)CC3)ccc21 | . | . | . | . | -1% | .
O=C(Nc1ccc2nc(-c3ccco3)c(-c3ccco3)nc2c1)N1CCCCCC1 | 8 | ? | 14µM* | -32 | ? | -19%
CCCc1cc(=O)oc2c(CN3CCCC3)c(O)c(Cl)cc12 | -4 | -10% | ? | 0 | -1% | -5%
O=C(COC(=O)c1ccco1)Nc1cccc(S(=O)(=O)N2CCOCC2)c1 | -5 | . | . | 2 | . | -8%
CCCCNC(=O)CCC(=O)Nc1ccc2nc(N3CCOCC3)cc(C)c2c1 | 3 | 20% | -9% | -47 | -3% | -7%
O=C1c2ccccc2C(=O)N1CSc1nnc(Nc2ccccc2)s1 | -1 | 7% | 4% | -105* | 16% | -1%
Clc1ccc(CN2CCN(c3ncnc4scc(-c5cccs5)c34)CC2)cc1 | -46 | 20% | -15% | -83* | ? | -8%
SMILES | KCNH2 WT inh | RGS4 inh | KAT2A inh | KCNH2 3.1 block | Pin1 inhibitor | PGK inhibitor
O=C(OCC#CCNc1nnc(-c2cccc3ccccc23)o1)c1cccs1 | . | . | -15% | . | . | .
O=C(Cn1c(SCCOc2ccccc2)nc2ccccc21)N1CCOCC1 | . | -23% | -3% | . | 3% | -1%
CCOC(=O)CSc1nc2cc3c(cc2c(=O)n1Cc1ccc(C(=O)NCCc2ccc(OC)c(OC)c2)cc1)OCO3 | . | -28% | -6% | . | -3% | 5%
O=S(=O)(c1ccc(Cl)cc1)N1CCN(c2nc(-c3cccs3)nc3ccccc23)CC1 | 0 | -33% | -6% | -90* | 32% | -8%
COc1ccc(-n2c(=O)c3c4c(sc3n(Cc3ccc(C(C)(C)C)cc3)c2=O)CCC4)c(OC)c1 | . | -5% | -12% | . | 22% | 10%
Cc1ccc(C(c2cc(Cl)c3cccnc3c2O)N2CCN(C)CC2)cc1 (configuration not stated) | 0 | ? | 32µM* | -42 | -2% | i
Cc1nc(N2CCN(c3ccccn3)CC2)c2c(C)c(C(=O)Nc3c(C)cc(Br)cc3C)sc2n1 | 1 | 3% | -13% | -80* | 15% | -10%
O=C1N(Cc2cccc(C(F)(F)F)c2)c2ccccc2S(=O)(=O)N1c1cccc(Cl)c1 | . | 20% | -9% | . | 3% | 5%
Brc1ccc(-c2ccc(/C=N/Nc3nc(N4CCOCC4)nc(N4CCOCC4)n3)o2)cc1 | -5 | -9% | -6% | -95* | 1% | -2%
COc1ccc(Nc2nc(N3CCCCC3)c3ccccc3n2)cc1 | 7 | -13% | -30% | -13 | ? | -5%
Fc1ccc(-c2nc3ccccc3[nH]2)cc1 | -1 | 10%[11.4 µM] | -6% | 44 | 5% | -7%
Cc1cccc(-c2sc(Nc3ccccc3)n[n+]2-c2ccc(F)cc2)c1 | -13 | -5% | -6% | -92* | 2% | 1%
C=CCn1c(SCC(=O)N2CCN(C(=O)c3ccco3)CC2)nc2sc(CC)cc2c1=O | -109* | 4% | -1% | ? | 8% | -7%
CN1CCN(C2Cc3ccc(F)cc3Sc3cc(F)c(Cl)cc32)CC1 (configuration not stated) | -41 | 5% | . | -88* | 3% | -6%
COc1ccc(C)cc1NC(=O)c1ccc2nc(Cc3ccccc3)oc2c1 | . | -28% | -3% | . | 5% | -6%
COc1ccc(Cl)cc1NC(=O)c1nn(-c2ccc(C)cc2)c(=O)n(C)c1=O | . | -1% | -3% | . | -5% | -4%
O=C1CCN(CCc2ccccc2)CCN1[C@H](CSc1ccc(Br)cc1)c1ccccc1 | -170* | -10% | 10% | -113* | 23% | 1%
CCOC(=O)c1ccc(NC(=O)c2c(NCc3cccs3)sc3c2CCCCC3)cc1 | . | ? | 22µM* | . | ? | -3%
Cc1cc(-c2nn(-c3ccccc3F)cc2CN2CCN(c3ccncc3)CC2)c(C)s1 | -137* | 7% | -8% | -136* | -7% | 6%
O=C(Nc1ccc(C(=O)O)cc1)/C(=C\c1ccc2c(c1)OCO2)NC(=O)c1ccccc1Cl | 2 | . | . | ? | . | -4%
CCc1ccccc1NC(=O)Cn1nc(C(F)(F)F)c2c1CCCC2 | . | 4% | 1% | . | 3% | -1%
FC(F)(F)c1cc(C(F)(F)F)c2ccc(N3CCN(c4ccc(Cl)cc4)CC3)nc2n1 | 1 | -7% | -11% | -90* | -6% | 2%
